Results as given in PubChem BioAssay AID2716 (Broad Institute, 2010).
The whole screen tested about 320,000 compounds, of which about 3,300 (1%) were called active. The entries come from a sample that favours actives as a whole. A number with no mark means an inactive call.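 The calls were made as follows: active = every valid replicate shows activation above 250% relative to neutral control wells; inactive = the rest, any valid replicate at or below 250%.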

Assay: yeast Mot1-301 growth rescue at high temperature, primary screen, SUMOylation pathway inhibitor project, S. cerevisiae, ATP luminescence, 38.5C (AID 2716);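 also: OY570 slx delta 5 strain wells were the positive control but not used for scaling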
Settings: S. cerevisiae Mot1-301 growth rescue, at 18.8 µM, hits give high values, percent above DMSO median, 100 means doubled

| Structure (SMILES) | growth rescue |
| --- | --- |
| Cc1cccc(C)c1NC(=O)CN(C)C(=O)CCC(=O)c1ccccc1 | -17.7% |
| COc1cccc(-c2nn(-c3ccccc3)cc2/C=C(\C#N)C(=O)NCCCn2ccnc2)c1 | -1.32% |
| Cc1cc(C(=O)N/N=C\C(Br)=C\c2ccccc2)c(C)o1 | 558% (active) |
| COc1ccc(S(=O)(=O)N2CCOC2CNC(=O)C(=O)NCc2ccncc2)cc1OC (stereo unspecified) | -3.43% |
| COc1cccc(NC(=O)CC2C(=O)NCCN2C(=S)Nc2ccc(F)cc2)c1 (stereo unspecified) | 3.83% |
| COc1ccc(NS(=O)(=O)c2ccc(C(=O)Nc3c(C)n(C)n(-c4ccccc4)c3=O)cc2)cc1 | -8.97% |
| CCc1noc(C)c1C(=O)Oc1ccc(N(C)S(=O)(=O)c2ccc(C)c(C)c2)cc1 | -5.53% |
| COc1ccc(CCNC(=O)CCC(=O)NC2CCCCC2)cc1OC | 26.5% |
| CCc1nc2ccccc2c(C(=O)NCc2ccc(OC)cc2)c1C | -10.8% |
| Cc1ccc(NC(=O)CSc2nnc(CNC(=O)c3ccccc3F)o2)cc1 | 3.58% |
| Cc1ccc(N(C(=O)Cc2cccs2)C(C(=O)NCC2CCCO2)c2ccncc2)cc1 (stereo unspecified) | 5.34% |
| COc1ccc(OCc2cn3c(C)cc(C)nc3n2)cc1 | 1.72% |
| CC1CC(C)CN(C(=O)CCNC(=O)Cn2cnc3ccccc3c2=O)C1 (stereo unspecified) | 0.101% |
| CCN1CCN(C(=O)N(Cc2ccc(Cl)cc2)S(=O)(=O)c2ccc(C)cc2)CC1 | 2.05% |
| FC(F)(F)c1cccc(NC(=S)Nc2cccc(Cl)c2)c1 | 2.73% |
| COc1ccc(/C=C(/CC(=O)Nc2ccc(C)cc2)c2nc3ccccc3s2)cc1 | 7.28% |
| O=C(O)Cc1ccc(NCc2ccccc2Cl)cc1 | 67.5% |
| CC(C)Cc1nc(Cl)c(C#N)c2c1CCC2 | -9.85% |
| COCCNC(=O)C(c1ccc(C)cc1)N(C(=O)CCC(=O)Nc1ccccn1)c1cccc(C)c1 (stereo unspecified) | 451% (active) |
| CCNC(=O)CC1C(=O)N(c2ccc(F)cc2)C(=O)N1Cc1cccs1 (stereo unspecified) | -6.29% |
| CC(C)Oc1ccc(Oc2ccc(C(F)(F)F)cn2)cc1 | 21.9% |
| COc1cc(NC(=O)C2=CC(c3ccco3)=NS(=O)(=O)N2C)cc(OC)c1OC | 446% (active) |
| N#CC1=C(N)Oc2n[nH]c(CSc3ccccc3)c2C12C(=O)Nc1ccccc12 (stereo unspecified) | 564% (active) |

| Structure (SMILES) | growth rescue |
| --- | --- |
| CC(=O)c1cc(CN2CCC(n3nccc3NC(=O)c3ccccc3Cl)CC2)cs1 | 13.8% |
| COc1ccc(CCNC(=O)/C(C#N)=C2\N=C(NC(=O)c3cccs3)c3ccccc32)cc1 | -22.6% |
| COc1ccccc1CNC(=O)[C@@H]1CCCN1C(=O)[C@@H]1Cc2ccccc2CN1C(=O)OC(C)(C)C | -1.52% |
| COc1ccc(Cl)cc1-n1c(C)cc(C(=O)OCC(=O)N2CC(=O)Nc3ccccc32)c1C | -14.8% |
| O=C(NCC1CCCO1)c1cc2c(s1)CCCC2 (stereo unspecified) | -9.49% |
| C/C(CC(=O)NC(C)c1ccccc1)=N\NC(N)=S (stereo unspecified) | 317% (active) |
| O=C(CN1CCCCC1)N1c2ccccc2Sc2ccc(C(F)(F)F)cc21 | 1.37% |
| COc1ccc(-c2cn(-c3ccc(C)cc3)c(=O)n2CC(=O)Nc2ccc(OC)c(OC)c2)cc1 | 737% (active) |
| O=C(O)CCCC(=O)Nc1ccc(Oc2cccc(C(F)(F)F)c2)nc1 | -3.63% |
| Cc1cc(NC(=O)CSc2ncc(C(F)(F)F)cc2Cl)no1 | 6.57% |
| O=C(O)C1C2C=CC(C2)C1C(=O)NCc1ccccc1 (stereo unspecified) | -11% |
| COc1ccc(NC(=O)C2=CC(c3ccc(OC)c(OC)c3)=NS(=O)(=O)N2C)cc1 | 12.2% |
| COc1ccc(S(=O)(=O)N2CCCCCC2)cc1NC(=O)Cc1ccc(OC)c(OC)c1 | -10.8% |
| C/C(CC(C)C)=N\Oc1nc(C)cc(C)n1 | -10.5% |
| O=C(NNS(=O)(=O)c1c(F)cc(F)c(Cl)c1F)C12CC3CC(CC(C3)C1)C2 | 1720% (active) |
| Cc1sc2nc(CSCC(=O)NC3CCCCC3)[nH]c(=O)c2c1C | 345% (active) |
| Cn1c(N)c(C(=O)COC(=O)c2ccccc2NCc2ccco2)c(=O)n(C)c1=O | 72.4% |
| CCc1cc(-c2nnc(SCC(=O)NC3CC3)n2C)cs1 | -5.06% |
| CCOC(=O)C1(Cc2cccc(OC)c2)CCCN(C(=O)CCSC)C1 (stereo unspecified) | -10.8% |
| Cc1cccn2c(=O)c3cc(C(=O)NCC4CCCO4)c(=N)n(Cc4ccc(F)cc4)c3nc12 (stereo unspecified) | -5.43% |
| COC(=O)c1cc2n(n1)CCCNC2=O | 0.35% |
| O=C(c1ccc(F)cc1)n1c(=S)nc2ccccn21 | -34.1% |
| O=C(CN1CCCC1)N1CCN(c2ccccc2)CC1 | 0.51% |

| Structure (SMILES) | growth rescue |
| --- | --- |
| COc1ccccc1C(=O)NCC(=O)OCC(=O)Nc1nnc(-c2ccccc2)o1 | 0.619% |
| Cc1cccc(NC(=S)N(CCN(C)C)C(C)c2ccco2)c1 (stereo unspecified) | 58.7% |
| COc1ccc(Cl)cc1N(CC(=O)N1CCCCC1)S(C)(=O)=O | 316% |
| CC1CCN(S(=O)(=O)c2ccc3ncn(CC(=O)N(C)C4CCCCC4)c(=O)c3c2)CC1 | -3.24% |
| S=C(Nc1cccc(Cl)c1)Nc1ccc2c(c1)OCCO2 | -16% |
| COc1ccc(N2CCN(C(=O)COC(=O)c3cccc(S(=O)(=O)Nc4ccccc4OC)c3)CC2)cc1 | -0.984% |
| Cc1ccc(S(=O)(=O)N2CCOCC2)cc1C(=O)NCc1ccc(F)cc1 | 2.54% |
| Cc1ccc2c(c1)C(O)(CC(=O)c1cccc(-n3cccc3)c1)C(=O)N2 (stereo unspecified) | -2.84% |
| N#Cc1ccc(S(=O)(=O)NCC(=O)OCC(=O)NCCc2ccccc2)cc1 | 0.284% |
| Cc1ccc(S(=O)(=O)N(CC(=O)NCCSC2CCCCC2)c2ccccc2F)cc1 | 1.9% |
| CNC(=O)c1cccc2nc3ccccc3nc12 | 16% |
| O=C(Nc1nccs1)C1CCN(S(=O)(=O)c2ccc(Cl)c(C(F)(F)F)c2)CC1 | 639% (active) |
| O=C(NCCN1CCOCC1)c1cccc(S(=O)(=O)Nc2ccc(F)cc2)c1 | 18.1% |
| COc1ccc([N+](=O)[O-])cc1N(CC(=O)Nc1ccccc1C(=O)N1CCOCC1)S(C)(=O)=O | -10.4% |
| Cc1ccc(-n2c(SCC(=O)NCCC3=CCCCC3)nc3n[nH]c(C)c3c2=N)cc1Cl | 4.94% |
| Cc1ccc(Nc2cc(C)nc3c(C)ccc([N+](=O)[O-])c23)cc1 | 888% (active) |
| Cc1ccc(OC(=O)c2c(C)nn(-c3ccccc3)c2C)cc1 | -15.1% |
| CN(/C(=N/S(=O)(=O)c1cccs1)c1ccccc1)c1ccc(O)cc1 | 313% |
| O=[N+]([O-])/C=C/c1ccc2c(ccn2Cc2ccccc2)c1 | 436% (active) |
| Cc1cc(C)n2nc(SCC(=O)NC(=O)NCc3ccco3)nc2n1 | 6.86% |
| COc1ccc(N2CC(C(=O)NCCS(=O)(=O)N3CCN(c4ccccc4)CC3)CC2=O)cc1 (stereo unspecified) | 3.93% |
| CC1CN(C(=S)Nc2cccc(F)c2)CC(C)O1 (stereo unspecified) | -11.7% |
| COc1ccc(OC)c(NC(=O)COC(=O)Cc2ccsc2)c1 | 24.6% |

| Structure (SMILES) | growth rescue |
| --- | --- |
| CC(C)c1cc(C(=O)N/N=C/c2ccoc2)c(O)c(C(C)C)c1 | 2.88% |
| COc1cccc(CN(C)CC(=O)NCc2ccccc2Cl)c1OC | 10.7% |
| Cc1ccc([C@@H]2CC=C(C(=O)O)[C@H](c3cccc(Cl)c3)N2S(=O)(=O)c2ccc(C)cc2)cc1 | 24.4% |
| Cn1c(=O)c2c(ncn2CCc2ccccc2)n(C)c1=O | 43.8% |
| O=C(COc1cccc2c1CCNC2=O)NC1CCCCC1 | -3.62% |
| COc1ccccc1CC(=O)Nc1ccc([N+](=O)[O-])cc1OC | -7.23% |
| COc1ccc(C)cc1N(C(=O)Cn1nnc(-c2ccc(C)o2)n1)C(C(=O)NC1CCCC1)c1ccncc1 (stereo unspecified) | -11.2% |
| CN(C)/C(CN1CCCCC1)=C1\N=C(c2ccccc2)OC1=O | 1740% (active) |
| Cn1c(=O)c2ccccc2n(CC(=O)Nc2ccc3c(c2)OCCO3)c1=O | 0.839% |
| COc1ccc(-c2ccc(CCC(=O)O)n2NC(=O)c2ccc(C(C)(C)C)cc2)cc1 | -8.8% |
| O=C1CCC(=O)N1CCOP1(=O)COc2ccccc2OC1 | 402% (active) |
| C/C(=N\NC(=O)C1(C)CC1(Br)Br)c1ccc(C)cc1C (stereo unspecified) | 8.98% |
| Cc1cc(=O)oc2c1c(C)nn2-c1ccc(Cl)cc1 | -9.75% |
| CC1(C)S[C@@H]2[C@H](NC(=O)COc3ccccc3)C(=O)N2C1C(=O)OCc1ccccc1 (stereo partly specified) | 343% (active) |
| Cc1cc(C)cc(C(=O)NC2C(=O)N3C(C(=O)O)=C(CSc4nnc(C)s4)CSC23)c1 (stereo unspecified) | -7.63% |
| O=C(CNS(=O)(=O)c1ccc(Br)s1)NCc1ccc2c(c1)OCO2 | 17.3% |
| O=C(COC(=O)c1ccc(F)cc1)NCCCc1ccccc1 | -3.97% |
| CCC(C(=O)NC1CCCCC1)N(C(=O)c1snc(C(N)=O)c1N)c1ccc(OC)cc1OC (stereo unspecified) | -10.5% |
| Cc1ccc(S(=O)(=O)CCC(=O)OCC(=O)N(C)C2CCS(=O)(=O)C2)cc1 (stereo unspecified) | 366% (active) |
| Cc1ccc(NC(=O)[C@H](Cc2ccccc2)NC(=O)C2CCNCC2)cc1 | 2.72% |
| COc1ccc(-c2[nH]nc3c2C(c2ccncc2)C(C#N)=C(N)O3)cc1 (stereo unspecified) | 577% (active) |
| N#CC(C#N)=CN=c1ccn(Cc2ccc(Cl)cc2Cl)cc1 | 813% (active) |
